# Inconclusive results are not listed. Calls of active or inactive are those of the source. Unless noted, the call rests on the fitted dose curve.
# Experiments:
# [1] = target: Cytochrome P450 3A4 (Homo sapiens) (UniProt P08684); assay: qHTS for inhibitors of CYP3A4 against the NCATS DSHEA and TCM libraries (AID 1919971; active means well fitted curve in the direction sought with a large enough effect; an effect the other way counts as inactive or inconclusive;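 further: on the % scale 0 is the no-effect control and ±100 the full control effect; inhibition lowers luminescence from luciferin made by CYP3A4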)
# Chain of Cytochrome P450 3A4 (Homo sapiens) (P08684 whole entry, looked up): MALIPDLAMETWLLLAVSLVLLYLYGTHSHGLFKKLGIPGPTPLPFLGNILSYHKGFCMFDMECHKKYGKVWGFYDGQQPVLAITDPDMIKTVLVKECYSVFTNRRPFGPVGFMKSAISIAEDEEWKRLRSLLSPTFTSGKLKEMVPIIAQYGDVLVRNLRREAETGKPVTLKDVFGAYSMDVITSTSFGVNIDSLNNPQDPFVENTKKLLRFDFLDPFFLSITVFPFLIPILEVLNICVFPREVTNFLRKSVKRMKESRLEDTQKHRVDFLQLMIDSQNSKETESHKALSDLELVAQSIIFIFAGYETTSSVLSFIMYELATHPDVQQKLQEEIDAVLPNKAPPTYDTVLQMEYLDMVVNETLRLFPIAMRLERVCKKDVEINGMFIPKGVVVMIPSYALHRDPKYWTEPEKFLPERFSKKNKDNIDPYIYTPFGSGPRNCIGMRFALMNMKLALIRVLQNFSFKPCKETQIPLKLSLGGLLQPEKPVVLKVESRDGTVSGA
# Summary of the method: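 Luminescent P450-Glo format: compounds preincubated 15 min with enzyme and luciferin substrate, reaction run 30-45 min after NADPH regeneration solution. Intraplate controls: ketoconazole for CYP3A4 and CYP2C19, sulfaphenazole for CYP2C9.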
# [2] = target: Cytochrome P450 2C19 (Homo sapiens) (UniProt P33261); assay: qHTS for inhibitors of CYP2C19 against the NCATS DSHEA and TCM libraries (AID 1919974; active means well fitted curve in the direction sought with a large enough effect; an effect the other way counts as inactive or inconclusive;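 further: luminescence from luciferin released by CYP2C19 oxidation of a pro-luciferin substrate; on the % scale 0 is the no-effect control and ±100 the full control effect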)
# Chain of Cytochrome P450 2C19 (Homo sapiens) (P33261 whole entry, looked up): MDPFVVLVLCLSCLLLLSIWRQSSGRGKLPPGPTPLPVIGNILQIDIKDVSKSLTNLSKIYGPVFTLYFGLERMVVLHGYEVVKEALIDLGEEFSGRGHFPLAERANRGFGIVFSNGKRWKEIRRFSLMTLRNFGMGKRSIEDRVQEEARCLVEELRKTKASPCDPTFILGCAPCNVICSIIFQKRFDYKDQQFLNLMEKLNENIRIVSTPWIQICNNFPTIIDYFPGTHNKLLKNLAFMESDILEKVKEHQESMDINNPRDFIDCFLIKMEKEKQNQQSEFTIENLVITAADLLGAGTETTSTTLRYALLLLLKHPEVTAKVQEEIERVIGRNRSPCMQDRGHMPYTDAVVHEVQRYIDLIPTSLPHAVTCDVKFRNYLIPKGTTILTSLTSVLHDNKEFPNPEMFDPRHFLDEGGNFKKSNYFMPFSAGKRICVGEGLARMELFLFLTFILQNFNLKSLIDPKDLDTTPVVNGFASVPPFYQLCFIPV
# Source text: Assay Development and Screening Technology Laboratory (ADST)
# National Center for Advancing Translational Sciences (NCATS), Rockville, MD
# National Institute of Health (NIH), Bethesda, Maryland
# Dietary Supplements and Natural Products have minor oversight of their safety and efficacy. We assembled a collection of Dietary Supplements and Natural Products (DSNP) as well as Traditional Chinese Medicinal (TCM) Plant extracts, which were screened against an in vitro panel of assays, including a liver cytochrome p450 enzyme panel, CAR/PXR signaling pathways, and P-gp transporter assays, to assess their activity. This pipeline facilitated the interrogation of Natural Product-Drug Interaction (NaPDI) through prominent metabolizing pathways. In addition, we compared the activity profiles of the DSNP/TCM substances with those of an approved drug collection. Many of the approved drugs have well-annotated mechanisms of action (MOA) while the MOAs for most of the DSNP and TCM samples remain unknown. Based on the premise that compounds with similar activity profiles tend to share similar targets or MOA, we clustered the library activity profiles to identify overlap with the NCATS Pharmaceutical Collection to predict the MOAs of the DSNP/TCM substances. Overall, we highlight four significant bioactivity profiles (measured by p-values) as examples of this prediction. To assess broad cytotoxicity, we employed screening against a HepG2 cell line. In addition, transporter-mediated drug interactions are utilized in the characterization of DDIs using a P-glycoprotein (P-gp) assays. To profile potential P-gp activity, a differential cell viability was measured against two cell lines: a parental KB-3-1 human cervical adenocarcinoma cell line and the drug-resistant subline KB-8-5-11 that overexpresses P-gp.
# To this end, we profiled both collections for potential CAR and/or PXR activity, employing a previously published 1536-well qHTS assay.
# [1] […]
# 9; Read; Luminescence; ViewLux plate reader. […]
# [3] = KB-3-1 P-gp reporter qHTS against the NCATS DSHEA and TCM libraries (AID 1919975; active means well fitted curve in the direction sought with a large enough effect; an effect the other way counts as inactive or inconclusive; further: 0% is about no effect)
# Summary of the method: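 Cell viability qHTS: 500 KB-3-1 cells/well, substances in titration, ~72 h, 37C; luminescent CellTiter-Glo read.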
# [4] = target: Cytochrome P450 1A2 (Homo sapiens) (UniProt P05177); assay: qHTS for inhibitors of CYPIA2 against the NCATS DSHEA and TCM libraries (AID 1919976; active means well fitted curve in the direction sought with a large enough effect; an effect the other way counts as inactive or inconclusive;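 further: light from luciferin formed by CYP1A2 from a pro-luciferin substrate; series mostly up to about 37 µM; on the % scale 0 is the no-effect control and ±100 the full control effect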)
# Chain of Cytochrome P450 1A2 (Homo sapiens) (P05177 whole entry, looked up): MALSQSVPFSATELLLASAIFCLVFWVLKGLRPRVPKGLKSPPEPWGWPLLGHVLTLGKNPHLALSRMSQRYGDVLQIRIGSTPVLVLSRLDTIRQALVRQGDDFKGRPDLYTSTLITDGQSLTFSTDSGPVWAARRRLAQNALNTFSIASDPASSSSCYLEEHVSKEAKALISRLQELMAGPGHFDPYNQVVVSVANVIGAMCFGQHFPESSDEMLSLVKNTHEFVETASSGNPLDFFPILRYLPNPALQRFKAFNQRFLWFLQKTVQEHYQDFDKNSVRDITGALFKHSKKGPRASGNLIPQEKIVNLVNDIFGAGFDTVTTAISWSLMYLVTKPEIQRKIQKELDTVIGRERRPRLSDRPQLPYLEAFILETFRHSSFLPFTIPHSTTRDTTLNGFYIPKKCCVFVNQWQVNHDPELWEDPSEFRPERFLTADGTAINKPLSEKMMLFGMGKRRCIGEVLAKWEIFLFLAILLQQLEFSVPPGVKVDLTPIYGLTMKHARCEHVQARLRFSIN
# Summary of the method: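 Human CYP1A2 with pro-luciferin substrate (typically 100 mM KPO4), 15 min preincubation with compound, then 1x NADPH regeneration for 30-45 min at room temperature in the dark. Luciferin quantified by luciferase luminescence; furafylline intraplate control.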
# [5] = qHTS Counterscreen for compound interference against the NCATS DSHEA and TCM libraries (AID 1919978; active means well fitted curve in the direction sought with a large enough effect; an effect the other way counts as inactive or inconclusive;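 further: compounds preincubated with 1 µM D-luciferin or buffer before detection reagent; % of control where 0% means no effect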); settings: firefly luciferase detection reagent interference, luminescence
# Summary of the method: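 Interference check: test samples were incubated with D-luciferin (final 1 uM) or buffer only for 15 min, room temperature, in a qHTS titration up to 39.8 uM, then developed with detection reagent and read by luminescence.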
# [6] = Dual reporter qHTS for agonist of Pregnane X Receptor (hPXR) against the NCATS DSHEA and TCM libraries: Fluorescence readout (AID 1920058; active means well fitted curve in the direction sought with a large enough effect; an effect the other way counts as inactive or inconclusive; further: 0% is about no effect)
# Summary of the method: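 hPXR-Luc HepG2 cells, 2000/well in charcoal-stripped serum, attached 5 h, dosed for ~24 h at 37 °C. Fluorescence read is CellTiter-Fluor viability (Ex/Em 405/540 nm); rifampicin positive, tetraoctyl ammonium bromide (92 µM) cytotoxicity controls.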
# [7] = target: Nuclear receptor subfamily 1 group I member 2 (Homo sapiens) (UniProt O75469); assay: Dual reporter qHTS for antagonist of Pregnane X Receptor (hPXR) against the NCATS DSHEA and TCM libraries: Luminescence Readout (AID 1920060; active means well fitted curve in the direction sought with a large enough effect; an effect the other way counts as inactive or inconclusive;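 further: HepG2 cells carrying hPXR luciferase reporter stimulated with rifampicin at 2 µM; 0% is about no effect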)
# Chain of Nuclear receptor subfamily 1 group I member 2 (Homo sapiens) (O75469 whole entry, looked up): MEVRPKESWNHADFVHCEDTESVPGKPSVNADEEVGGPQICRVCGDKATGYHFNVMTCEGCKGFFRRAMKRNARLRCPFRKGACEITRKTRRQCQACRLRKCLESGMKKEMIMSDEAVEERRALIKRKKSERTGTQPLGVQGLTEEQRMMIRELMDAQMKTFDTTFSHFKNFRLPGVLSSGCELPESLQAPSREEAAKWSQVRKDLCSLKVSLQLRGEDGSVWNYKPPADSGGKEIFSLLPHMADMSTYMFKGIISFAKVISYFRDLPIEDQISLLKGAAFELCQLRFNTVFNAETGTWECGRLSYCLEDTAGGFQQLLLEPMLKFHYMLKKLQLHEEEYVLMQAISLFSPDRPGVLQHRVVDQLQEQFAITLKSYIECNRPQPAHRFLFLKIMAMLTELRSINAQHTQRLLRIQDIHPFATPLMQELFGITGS
# Summary of the method: (§1)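 Antagonist mode: rifampicin 2 uM final co-added with compounds to hPXR-LucHepG2 cells for 24 h at 37C. Viability by CellTiter-Fluor, Ex/Em 405/540 nm, 1 h; reporter by ONE-Glo luminescence.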
# [8] = Dual reporter qHTS for antagonist of Pregnane X Receptor (hPXR) against the NCATS DSHEA and TCM libraries: Fluorescence Readout (AID 1920061; active means well fitted curve in the direction sought with a large enough effect; an effect the other way counts as inactive or inconclusive; further: 0% is about no effect)
# Summary of the method: as §1
# [9] = qHTS for identification of novel therapeutic agents for treatment of microphthalmiaassociated transcription factor (MiT) renal cell carcinoma (RCC) (AID 1963991); settings: CellTiter-Glo, 48 h, stronger effect = lower value
# Summary of the method: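 Three TFE3-fusion RCC cell lines (UOK109, UOK124, UOK145), 500 cells/well, were exposed to the 1912-compound MIPE 4.0 library for 48 hours at 37 C. Viability was read by CellTiter-Glo luminescence, normalised to DMSO (100%) and empty wells (0%), with 11-concentration curve fits.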
# [10] = qHTS drug screen for cell cycle checkpoint inhibitors in PARPi-resistant BRCA-mutant ovarian cancer cell lines. (AID 1963452); settings: PEO1/OlaR viability, CellTiter-Glo luminescence, 96 h, stronger effect = lower value
# Summary of the method: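 PEO1, PEO4 and PEO1/OlaR ovarian cancer cells, 600 per well, exposed 96 h at 37C to a dilution series. Viability read by CellTiter-Glo luminescence, normalized to DMSO and empty wells; activity summarized as Z-AUC.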
# [11] = measured here: PEO1 parental Z-AUC
smiles,measurement,setting,value
C[C@@]12C[C@@]3(O)O[C@@H](O1)[C@]1(COC(=O)c4ccccc4)[C@@H]3C[C@@]12O[C@@H]1O[C@H](CO)[C@@H](O)[C@H](O)[C@@H]1O,Potency,[1],inactive
same,outcome,[2],inactive
same,outcome,[3],inactive
same,Potency,[4],inactive
same,max response,[5],0.508% (inactive)
same,outcome,[6],inactive
same,outcome,[7],inactive
same,outcome,[8],inactive
same,z-score,"[9]; TFE3-RCC UOK109 viability, measured here: UOK109 Z-AUC",-0.0471
same,z-score,"[9]; TFE3-RCC viability, measured here: UOK124 Z-AUC",0.702
same,z-score,"[9]; TFE3-RCC viability, measured here: UOK145 Z-AUC",-0.0246
Cn1cnc(=N)c2[nH]cnc21,Z-AUC,[10],1.05 (inactive)
same,Z-AUC,[10]; [11],0.768
same,Z-AUC,[10]; measured here: PEO4 Z-AUC,0.897
CN1C(C(=O)Nc2ccccn2)=C(O)c2sc(Cl)cc2S1(=O)=O,Z-AUC,[10],0.627 (inactive)
same,Z-AUC,[10]; [11],0.551
same,Z-AUC,[10]; measured here: PEO4 Z-AUC,0.669
O=C(O)CCCCCC(=O)NN=C1CCCC1,Z-AUC,[10],1.41 (inactive)
same,Z-AUC,[10]; [11],1.02
same,Z-AUC,[10]; measured here: PEO4 Z-AUC,1.15
Cc1cnc(NC(=O)Nc2cc(Br)c(C)cc2OC[C@@H]2CNCCO2)cn1,Z-AUC,[10],-0.43 (inactive)
same,Z-AUC,[10]; [11],-0.193
same,Z-AUC,[10]; measured here: PEO4 Z-AUC,-0.00574
Nc1nc(=O)n([C@H]2C[C@H](O)[C@@H](CO)O2)cc1F,Z-AUC,[10],-1.47 (inactive)
same,Z-AUC,[10]; [11],-1.19
same,Z-AUC,[10]; measured here: PEO4 Z-AUC,-0.999
CN(C)CC(=O)N1CCC(c2ccc(NC(=O)c3ncc(C#N)[nH]3)c(C3=CCCCC3)c2)CC1,Z-AUC,[10],-1.11 (inactive)
same,Z-AUC,[10]; [11],-0.797
same,Z-AUC,[10]; measured here: PEO4 Z-AUC,-0.584
O=S(=O)(O)CCSSCCS(=O)(=O)O,Z-AUC,[10],-0.0996 (inactive)
same,Z-AUC,[10]; [11],0.123
same,Z-AUC,[10]; measured here: PEO4 Z-AUC,0.876
NC(=O)N1CCC(CC(=O)N2CCC([C@H]3c4ncc(Br)cc4CCc4cc(Cl)cc(Br)c43)CC2)CC1,Z-AUC,[10],-0.923 (inactive)
same,Z-AUC,[10]; [11],-0.883
same,Z-AUC,[10]; measured here: PEO4 Z-AUC,-0.991
Oc1ccc([C@@H]2Oc3ccc(O)cc3[C@@H]3CCC[C@@H]32)cc1,Z-AUC,[10],0.648 (inactive)
same,Z-AUC,[10]; [11],-0.25
same,Z-AUC,[10]; measured here: PEO4 Z-AUC,-0.0299
Cc1ncc(-c2ccnc(Nc3ccc(S(C)(=O)=O)cc3)n2)n1C(C)C,Z-AUC,[10],-1.39 (inactive)
same,Z-AUC,[10]; [11],-0.968
same,Z-AUC,[10]; measured here: PEO4 Z-AUC,-1.44
